A selection: hits, their analogues and other compounds. The true share with any hit is near 3.1%.
Tau fibril ThT = tau fibrillization inhibition (ThT binding); recombinant tau K18 P301L, heparin-induced fibrillization, ThT fluorescence; Potency, µM (top dose mostly 57.4 µM), for the others: at the top dose activity, negative = inhibition, actives largely listed as inhibitors; 2.1% of 270,000 active; further: nearly all actives have a fitted effect of over 55% in size
Target sequence (P10636 561-689 P618L limits assumed): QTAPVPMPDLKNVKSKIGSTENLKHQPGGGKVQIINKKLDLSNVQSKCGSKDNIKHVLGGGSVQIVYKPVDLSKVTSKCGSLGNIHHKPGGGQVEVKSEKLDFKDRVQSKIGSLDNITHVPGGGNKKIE
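Fibril formation assay: tau K18 P301L at 15 uM with trace Alexa 594 label, heparin inducer 20 uM, pH 7 sodium acetate buffer, 37 C for 6 hr; endpoint ThT signal.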
RGS12 GoLoco inh = blocks human Gai1 binding to RGS12 GoLoco peptide, red readout. P63096. Gai1:RGS12 GoLoco peptide FP, rhodamine, 10 min. Potency, µM (doses to about 61.6 µM), for the others: at the top dose activity, negative = inhibition, usual class: inhibitors. 0.44% of 230,000 active. AID 880; active means well fitted inhibition curve with a large enough effect, not every such curve was filed as active; inactive means no such curve, though single readings can be large or run the other way; further: nearly all actives have a fitted effect of over 30% in size
Target sequence (P63096 whole entry, looked up): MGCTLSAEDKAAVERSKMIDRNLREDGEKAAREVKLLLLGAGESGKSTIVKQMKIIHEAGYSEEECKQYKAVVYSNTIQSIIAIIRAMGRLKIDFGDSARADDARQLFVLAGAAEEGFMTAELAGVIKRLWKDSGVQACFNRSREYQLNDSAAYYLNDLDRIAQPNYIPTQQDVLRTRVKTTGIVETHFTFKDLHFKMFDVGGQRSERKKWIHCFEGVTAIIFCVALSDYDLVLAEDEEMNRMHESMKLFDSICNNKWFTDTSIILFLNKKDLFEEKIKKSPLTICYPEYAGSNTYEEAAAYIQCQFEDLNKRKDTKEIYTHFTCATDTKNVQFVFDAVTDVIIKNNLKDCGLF
Tau fluor cs = counter-screen for tau fibril formation inhibitors; tau K18 P301L (four-repeat tau fragment) Alexa594 fluorescence, heparin fibrillization; Potency, µM (series often up to 57.7 µM), for the others: at the top dose activity change, negative = decrease; 0.93% of 280,000 active; AID 1463; further: nearly all actives have a fitted effect of over 55% in size
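Human K18 P301L tau (15 uM unlabeled plus 0.24 uM Alexa 594-labeled, final) in 100 mM sodium acetate pH 7 was mixed with compound and 20 uM heparin and incubated 6 hr at 37 C.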
TexasRed fluor = alters Texas Red total fluorescence, flagging assay interference; TRb/SRC2 Texas Red total fluorescence interference; Potency, µM (titrated, usually from 106 µM), for inactives: at the highest dose fluorescence change, negative = quenching; 0.29% of 280,000 active; AID 1479; active means well fitted curve in either direction with a large enough effect; inconclusive means small, poorly fitted or top-dose-only effect
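Human TRβ ligand-binding domain (0.6 uM) and Texas Red SRC2 peptide (20 nM) in Tris buffer with 1 uM T3 and 5% DMSO were incubated with pinned compound for 5 hr at ambient temperature. Total fluorescence was computed as S + 2P (555/632 nm).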
TRb-SRC2 inh = TRbeta-SRC2 interaction inhibition | P10828 | AID 1469 | Potency, µM (titrated, usually from 106 µM), for the others: at the top dose activity change, negative = inhibition, most hits filed as inhibitors | 0.065% of 280,000 active | TRbeta-SRC2 peptide binding, fluorescence polarization; receptor liganded with 1 µM T3;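 further: plate controls were bound peptide for no effect and peptide without receptor for full effect; nearly all actives have a fitted effect of over 50% in size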
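Polarization signal, normalized between peptide-alone and full complex controls, measured compound effects on T3-liganded human TRb LBD (0.6 uM) binding 20 nM Texas Red SRC2 peptide after 5 hr.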
Tau FP inhib = inhibitors of human tau fibril formation; P10636; K18 P301L tau heparin fibrillization, Alexa594 FP, 6 h; Potency, µM (titrated, usually from 57.7 µM), inactives show at the highest dose activity, negative = inhibition, most hits filed as inhibitors; 0.39% of 280,000 active; AID 1468; further: nearly all actives have a fitted effect of over 55% in size
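FP of Alexa 594-tau after heparin (20 uM) induction. Substrate: human K18 P301L, 15 uM unlabeled, 0.24 uM labeled. Buffer 100 mM sodium acetate pH 7. 6 hr, 37 C.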
Starred values were filed as active, the others as inactive; ? = inconclusive; . = no result given; [ ] = dose if it differs, or a comment. Unless noted, the call rests on the fitted dose curve; in most records, active means well fitted curve in the direction sought with a large enough effect; inconclusive means small, poorly fitted or top-dose-only effect, or another doubt; inactive means no such curve, though single readings can be large; an effect the other way counts as inactive or inconclusive. Unless noted, on the % scale 0 is the no-effect control and ±100 the full control effect; potency means the concentration at half of the fitted maximal effect.

SMILES	Tau fibril ThT	RGS12 GoLoco inh	Tau fluor cs	TexasRed fluor	TRb-SRC2 inh	Tau FP inhib
O=C1CC(N2CCOCC2)=NN1c1ccc([N+](=O)[O-])cc1	7.08µM*	-7.1%	?	-2.5%	0.0%	2.5%
O=[N+]([O-])c1ccc(C2=NN(CCO)C(=Nc3ccc(OC(F)(F)F)cc3)SC2)cc1	14.1µM*	4.5%	?	-1.8%	8.4%	14.1%
CCc1ccc(NC(=O)C(C)n2nnc3sc(-c4ccccc4)cc3c2=O)cc1 (centres undefined)	28.2µM*	.	-17.2%	-2.5%	3.4%	?
O=C(Nc1cccc(Br)c1)N1CCC(CN2CCCCC2)CC1	2.4%	.	5.7%	2.7%	-2.3%	0.7%
COc1ccc(-c2cc(C(=O)Oc3cccc(C)c3)c3ccccc3n2)cc1	-5.5%	.	-23.3%	-3.3%	14.0%	-15.9%
O=C1N(c2ccccc2)C[C@@H]2C[C@@H](c3cccc4c3OCO4)N3CCC[C@@]123	0.2%	10.6%	-1.9%	1.1%	-4.7%	-2.5%
CN(C)/C=C/C(=O)c1nn(-c2ccc(F)cc2)ccc1=O	-11.6%	7.0%	-5.8%	0.6%	-2.5%	-1.9%
Cc1ccc(C)c(-n2c(CNC(=O)c3ccco3)nnc2SCC(=O)Nc2nnc(C)s2)c1	-1.3%	1.6%	-2.0%	-2.6%	-0.5%	-12.0%
Cc1cc(O)c(C(C)C)cc1N=Cc1cc([N+](=O)[O-])ccc1O	3.55µM*	8.0%	?	-0.5%	-2.2%	7.08µM*
O=C(CSc1c2c(nc3ccc(Cl)cc13)CCCC2)N1CCN(c2ccc(Cl)cc2)CC1	?	.	-15.1%	1.1%	-1.9%	-11.4%
CCCc1ccc(/C=C2\C(=O)c3ccccc3C(O)=C2C(=O)OCC)cc1	31.6µM*	-127.9%	?	-5.7%	-1.9%	?
O=C(N/N=C/C(Br)=C/c1ccccc1)C(O)c1ccccc1 (centres undefined)	-12.4%	8.9%	?	-0.3%	5.1%	-12.7%
Cc1nc(NC(=O)CSc2nnnn2C)sc1C	-1.8%	0.4%	0.4%	1.3%	-23.7%	-3.2%
Cc1cc(Nc2cccc(Cl)c2)nc2ccc(NC(=O)COc3ccc(Cl)cc3)cc12	?	.	7.94µM*[quencher]	5.9%	7.4%	-9.3%
Cc1csc(Nc2ccccc2)[n+]1-c1ccccc1	-9.6%	-2.3%	-11.2%	-1.3%	5.9%	3.1%
CCc1ccc(S(=O)(=O)/N=C2\C=CC(=O)c3ccccc32)cc1	17.8µM*	21.3%	?	-3.4%	-19.3%	?
N#Cc1nc(-c2cccs2)oc1NCc1ccco1	-24.3%	-0.6%	?	-8.8%	-2.9%	6.7%
COc1ccc(N=C2SCC(c3ccc([N+](=O)[O-])cc3)=NN2CCO)cc1	11.2µM*	3.9%	?	-4.0%	7.7%	13.8%
COc1cccc(Nc2nnc(SCc3nc4ccccc4s3)s2)c1	?	130.9%	14.1µM*[quencher]	-3.8%	1.9%	-13.4%
Clc1ccc(NNc2ccnc3cc(Cl)ccc23)cc1	3.16µM*	5.6%	?	-1.6%	3.8%	-8.5%
CC(=O)Nc1ccc(S(=O)(=O)N2CCN(c3cc(C)nc4ccccc34)CC2)cc1	5.1%	5.9%	1.1%	-2.3%	-8.5%	-5.1%
COc1cc(/C=N/NC(=O)CSc2cc(C)c(Br)cc2C)ccc1O	?	-2.1%	25.1µM*[quencher]	-2.8%	-0.2%	1.2%
CC(/C=N/Nc1nnc2c(n1)[nH]c1ccccc12)=C\c1ccco1	6.31µM*	-13.4%	?	-2.5%	-14.8%	-12.4%
Cc1ccc(NC(=O)CCCCCCCCCCC2COCCO2)c(C)c1 (centres undefined)	4.5%	-9.2%	-3.9%	0.0251µM*[quencher]	?	2.3%
Cc1nc2cc(NC(=O)N3c4ccccc4CC3C)ccc2o1 (centres undefined)	-9.0%	8.9%	-8.4%	1.7%	3.2%	7.5%
SMILES	Tau fibril ThT	RGS12 GoLoco inh	Tau fluor cs	TexasRed fluor	TRb-SRC2 inh	Tau FP inhib
Cc1cc(O)c2c(c1O)C(=O)C(O)=C(O)C2=O	12.6µM*	-70.9%	?	-2.9%	-0.7%	17.8µM*
COc1ccc(-c2cc(C(=O)OCC(=O)Nc3ccc4c(c3)OCO4)c3ccccc3n2)cc1	?	5.4%	8.91µM*[quencher]	4.3%	3.1%	-13.0%
COc1ccc(N/C=C\C(=O)c2ccc(C)cc2)cc1OC	10µM*	-1.6%	?	-2.3%	2.4%	3.2%
O=C1OC2(c3ccc(O)cc3Oc3cc(O)ccc32)c2ccccc21	?	0.794µM*	-9.8%	-13.5%	-18.6%	4.0%
O=C1NC(=S)S/C1=C\c1ccc(SCc2ccccc2)o1	10µM*	11.1%	?	-13.1%	3.9%	-5.9%
COc1cccc(/C=C/C(=O)Nc2ccc3[nH]c(=O)[nH]c3c2)c1	1.9%	22.4%	-8.3%	-3.9%	7.0%	-0.9%
COc1cccc(NC(=O)Nc2ccc3c(c2)N(C)C(=O)CS3)c1	?	5.6%	14.1µM*[quencher]	-7.0%	7.5%	2.1%
Cc1ccc(-c2nnn(CC(=O)NCCc3ccc4c(c3)OCO4)n2)cc1	2.6%	3.4%	4.2%	-0.3%	2.7%	-5.4%
CCc1cc(-c2nc(N)ncc2-c2ccc(Br)cc2)c(O)cc1OC	?	-16.5%	12.6µM*[quencher]	-2.1%	1.6%	-2.8%
COc1cccc(CNc2ccc3c(c2)ncn3C)c1OC	?	.	-27.9%	0.0089µM*[quencher]	-4.8%	2.3%
CCCC(=O)Nc1ccc2nc(SCC(=O)Nc3ccc(N4CCOCC4)c(Cl)c3)sc2c1	?	4.47µM*	14.1µM*[quencher]	0.2%	-18.4%	5.4%
O=C1NC2(CCCCCCC2)C(=O)N1Cc1ccc(F)cc1	-3.0%	9.3%	-4.5%	1.3%	2.9%	-2.4%
CCC1=NNC(=O)C(CC(=O)Nc2ccccc2)c2cc(OC)c(OC)cc21 (centres undefined)	-6.8%	6.0%	-5.6%	0.9%	2.7%	-6.1%
COc1ccc(/C=C/C(=O)c2ccccc2O)cc1	?	-1.0%	-13.0%[11.6 µM]	-0.6%[11.2 µM]	4.0%[11.2 µM]	7.6%[11.6 µM]
CNC(=O)Nc1cccc(-c2ccnc(C)n2)c1	-4.0%	5.4%	-7.4%	1.8%	4.8%	-4.2%
CN(C)c1ccc(Nc2nc(-c3cccnc3)cs2)cc1	?	-2.9%	?	-2.3%	-18.9%	13.2%
